Eight compounds from PubChem BioAssay (NCI) can be followed below.

Some test systems named below: NCI-H23 lung; NCI-H226 lung; NCI-H322M lung; HOP-62 NSCLC; NCI-H460 lung; HOP-92 NSCLC; NCI-H522 lung; A549/ATCC NSCLC; 786-0 renal; COLO 205 colon; DU-145 prostate; K-562 leukemia; MALME-3M melanoma; MDA-MB-231 breast; RXF 393 renal; SF-268 CNS; SF-295 CNS; SF-539 CNS; UACC-257 melanoma; M14 melanoma.
Holding throughout (test): NCI-60 one-dose screen, 48 h (100 = growth as untreated, 0 = no growth, -100 = all killed)
Details in all cases: 10 µM unless noted

The panel holds about 83,000 compounds, 20% with a hit somewhere; the sample as a whole holds those more often.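 Cells were grown in 96-well plates and exposed to the test compound at a single concentration for 48 hours; results are reported as percent growth, with values below 10 considered active.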 Values without a mark were called inactive. Activity calls are given as the source filed them.

Regarding `CCN(CC)S(=O)(=O)c1ccc(NC(=O)CSc2nnc(C)n2-c2ccccc2)cc1`, the growth was 97.6% in the assay on NCI-H23 lung; 95.3% with NCI-H226 lung; 113% in the assay on NCI-H322M lung; 104% in the assay on HOP-62 NSCLC; 115% with NCI-H460 lung; 76.9% with HOP-92 NSCLC. Moreover, the growth is 85.3% in the assay with NCI-H522 lung; 109% in the assay with A549/ATCC NSCLC; 109% in the assay on 786-0 renal; 112% with COLO 205 colon; 120% with DU-145 prostate; 88.5% in the assay on K-562 leukemia. The growth with MALME-3M melanoma is 132%; in the assay with MDA-MB-231 breast, 108%; in the assay on RXF 393 renal it was 110%; in the assay with SF-268 CNS, 97.7%; in the assay with SF-295 CNS, 115%; in the assay on SF-539 CNS, 101%. Further, the values for the growth in the assay with UACC-257 melanoma and with M14 melanoma were 95.4% and 116%, respectively.
On to `CCCCOc1nc2ccc(OC)cc2cc1-c1cc(-c2ccc(Cl)cc2)nc(-c2ccc(Cl)cc2)c1`, for which the growth in the assay on NCI-H23 lung is 102%; with NCI-H226 lung, 103%; in the assay with NCI-H322M lung, 99.7%; with HOP-62 NSCLC, 110%; in the assay on NCI-H460 lung it was 107%; with HOP-92 NSCLC it was 97.6%. For the same compound, the growth in the assay on NCI-H522 lung is 98.7%; in the assay on A549/ATCC NSCLC, 99.3%; with 786-0 renal, 112%; with COLO 205 colon, 112%; in the assay on DU-145 prostate it was 114%; in the assay with K-562 leukemia it was 106%. Further, the growth is 100% with MALME-3M melanoma; 93.5% in the assay with MDA-MB-231 breast; 101% in the assay with RXF 393 renal; 99.8% in the assay on SF-268 CNS; 98.1% in the assay on SF-295 CNS; 98.3% in the assay on SF-539 CNS. For the same compound, the growth was 99.6% with UACC-257 melanoma and 111% with M14 melanoma.
Take `Cc1nn(-c2ccccc2)c(-n2ccnc2)c1/C=N/Nc1nc(-c2ccc(Cl)c(Cl)c2)cs1`: the growth is 12.5% with NCI-H23 lung; 51.9% in the assay with NCI-H226 lung; 76% in the assay with NCI-H322M lung; 10.8% in the assay on HOP-62 NSCLC; 3.5% (active) with NCI-H460 lung; -22.9% (active) with HOP-92 NSCLC. Besides, the growth in the assay with NCI-H522 lung is 31.5%; in the assay on A549/ATCC NSCLC it was -8.24% (active); in the assay on 786-0 renal, 20.7%; with COLO 205 colon, 52.1%; in the assay with DU-145 prostate it was 2.44% (active); with K-562 leukemia it was 18.7%. Moreover, the growth is 22.5% with MALME-3M melanoma; 6.68% (active) in the assay on MDA-MB-231 breast; -1.62% (active) with RXF 393 renal; 41.8% with SF-268 CNS; 57.7% in the assay on SF-295 CNS; 59.3% in the assay with SF-539 CNS. Further, the growth in the assay on UACC-257 melanoma was 62.7%; in the assay with M14 melanoma, 45.1%.
Turning to `Cn1cc(-c2cc3ncnc(Nc4ccc(CC(=O)Nc5cc(C(C)(C)C)on5)cc4)c3s2)cn1`, the growth in the assay on NCI-H23 lung was 50.2%; in the assay on NCI-H226 lung, 26%; with NCI-H322M lung, 32.9%; with HOP-62 NSCLC, 58.1%; in the assay on NCI-H460 lung it was 28.4%; in the assay with HOP-92 NSCLC it was 35.8%. Moreover, the growth is 36.3% in the assay on NCI-H522 lung; 21.6% with A549/ATCC NSCLC; 36% with 786-0 renal; 24.7% in the assay with COLO 205 colon; 29.9% in the assay with DU-145 prostate; 11.1% in the assay on K-562 leukemia. The growth in the assay with MALME-3M melanoma was 43.4%; with MDA-MB-231 breast it was 34.4%; in the assay with RXF 393 renal it was 19.3%; with SF-268 CNS, 31.6%; in the assay on SF-295 CNS, 49.9%; with SF-539 CNS, 15.7%. The growth with UACC-257 melanoma was 59.3%; with M14 melanoma, 21.1%.
In the case of `COc1cc2cc(Oc3ccc(NC(=O)Nc4ccc(Cl)c(Cl)c4)cc3)c(C)nc2cc1OCCN1CCOCC1`, the growth was 58.9% in the assay on NCI-H23 lung; 57.7% in the assay with NCI-H226 lung; 105% with NCI-H322M lung; 105% with HOP-62 NSCLC; 91.8% with NCI-H460 lung; 76.8% in the assay with HOP-92 NSCLC. The growth in the assay with NCI-H522 lung is 67.5%; in the assay on A549/ATCC NSCLC it was 76.7%; with 786-0 renal, 91.5%; with COLO 205 colon, 104%; with DU-145 prostate, 99.6%; in the assay on K-562 leukemia it was 39.2%. The growth was 92.2% with MALME-3M melanoma; 97.1% with MDA-MB-231 breast; 84% with RXF 393 renal; 94.3% with SF-268 CNS; 80.1% in the assay with SF-295 CNS; 93.6% in the assay on SF-539 CNS. Also, the figures for the growth in the assay with UACC-257 melanoma and in the assay with M14 melanoma were 74.3% and 101%, respectively.
As to `Cc1ccc(-c2cnc3sc(C(=O)NCCc4ccccc4)c(C)n23)cc1`, the growth in the assay with NCI-H23 lung was 95.4%; in the assay on NCI-H226 lung, 78.6%; with NCI-H322M lung it was 91.6%; in the assay on HOP-62 NSCLC it was 89.1%; with NCI-H460 lung, 102%; in the assay on HOP-92 NSCLC, 91.1%. In addition, the growth in the assay on NCI-H522 lung is 91.7%; in the assay with A549/ATCC NSCLC it was 109%; with 786-0 renal, 97.7%; with COLO 205 colon, 116%; in the assay on DU-145 prostate, 99.1%; in the assay with K-562 leukemia, 93.9%. The growth with MALME-3M melanoma is 95.5%; in the assay on MDA-MB-231 breast, 79.1%; with RXF 393 renal it was 99.1%; with SF-268 CNS, 86.7%; in the assay on SF-295 CNS it was 104%; in the assay with SF-539 CNS, 96.6%. In addition, the growth with UACC-257 melanoma is 120%; in the assay with M14 melanoma, 91.9%.
Take `CN(C)CC#Cc1ccc2ncc(C#N)c(Nc3ccc(F)c(Cl)c3)c2c1`: the growth was 58.2% in the assay with NCI-H23 lung; 60.8% with NCI-H226 lung; 14.9% in the assay on NCI-H322M lung; 67.8% in the assay with HOP-62 NSCLC; 50.8% in the assay with NCI-H460 lung; 56.1% with HOP-92 NSCLC. The growth is 45.3% with NCI-H522 lung; 51% in the assay with A549/ATCC NSCLC; 49.4% with 786-0 renal; 71.3% with COLO 205 colon; 22.4% with DU-145 prostate; 51.4% in the assay with K-562 leukemia. The growth with MALME-3M melanoma is 45.1%; in the assay with MDA-MB-231 breast, 56.1%; with RXF 393 renal, 32.4%; in the assay with SF-268 CNS, 59.2%; in the assay with SF-295 CNS, 65.4%; in the assay on SF-539 CNS, 62.4%. Moreover, the figures for the growth in the assay on UACC-257 melanoma and with M14 melanoma were 76% and 40.5%, respectively.
For `CCOC(=O)c1cn2ncnc(Oc3ccc(NC(=O)NCCN(C)C)c(Cl)c3)c2c1C`, the growth with NCI-H23 lung is 75.5%; with NCI-H226 lung, 93.2%; with NCI-H322M lung it was 90.5%; in the assay on HOP-62 NSCLC, 95.3%; in the assay on NCI-H460 lung, 103%; in the assay with HOP-92 NSCLC it was 44.8%. Also, the growth with NCI-H522 lung was 87.9%; in the assay with A549/ATCC NSCLC it was 92.4%; in the assay on 786-0 renal it was 76.1%; in the assay with COLO 205 colon, 55.9%; in the assay with DU-145 prostate, 86.8%; with K-562 leukemia, 4.33% (active). For the same compound, the growth is 58.9% with MALME-3M melanoma; 65.2% in the assay with MDA-MB-231 breast; 55.6% in the assay with RXF 393 renal; 65.1% in the assay with SF-268 CNS; 94.6% in the assay with SF-295 CNS; 71.5% in the assay on SF-539 CNS. The growth is -4.6% (active) in the assay on UACC-257 melanoma and -40.6% (active) in the assay with M14 melanoma.
